Compound activity (PubChem)
In the library only some 5.4% were active in any assay of this set; here they are far more common.
CSC inhib: blocks cancer stem cells | cancer stem cell-like cells viability, luminescence | inhibition, % at 7.5 µM | hit rate 1.1% among 300,000; in the data active = inhibition above about 75%; inconclusive = no clear call, values can overlap the other calls; tested in HMLE shEcad cells
PP5 primary: PP5 (human) phosphatase inhibition. purified PP5c, OMFP substrate fluorescence. hit rate 0.18% among 320,000. P53041. inhibition, % at 6.7 µM. AID 1987;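 active = inhibition above the campaign's mean inhibition across all tested compounds plus 3 SD, cut at about 9.5% in these data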
Calb FLC: affects C. albicans growth with fluconazole. C. albicans CaCi-2 (fluconazole-resistant clinical isolate) + fluconazole, Alamar Blue growth, 48 h. growth inhibition, % (concentration not given with the values). hit rate 0.57% among 300,000. AID 1979;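 active = growth inhibition above about 58% in most replicates, limit read from the data, passing the limit was not always enough; inconclusive = exactly half the replicates above a set limit; inactive = most replicates below a set limit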;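 also: all wells also contain fluconazole at 8 µg/ml as a sub-toxic cotreatment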
ALR inh: inhibitors of human sulfhydryl oxidase ALR; P55789; purified ALR, DTT oxidation, H2O2 HRP-luminol luminescence; inhibition, % (test concentration not listed); hit rate 3.8% among 290,000;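 active = mean replicate inhibition above about 79%, with every replicate also reaching it, limit read from the data; inconclusive = only one of the two criteria met; inactive = mean below limit and not every replicate reaching it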
Target sequence (P55789 whole entry, looked up): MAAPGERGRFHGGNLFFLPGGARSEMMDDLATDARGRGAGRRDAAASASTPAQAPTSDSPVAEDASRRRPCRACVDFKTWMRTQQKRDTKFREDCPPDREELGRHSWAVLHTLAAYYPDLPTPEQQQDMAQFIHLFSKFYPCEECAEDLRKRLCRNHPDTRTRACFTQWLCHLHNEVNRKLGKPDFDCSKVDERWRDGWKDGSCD
PP1 counter: PP1-alpha (human) inhibition in PP5 counter-screen | hit rate 0.9% among 320,000 | inhibition, % at 6.7 µM | P62136 | AID 2235 | purified PP1alpha, OMFP fluorescence;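 active = inhibition above the mean inhibition of all tested compounds plus 3 SD, computed separately for each screening campaign, cut at about 15% in these data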
Target sequence (P62136 whole entry, looked up): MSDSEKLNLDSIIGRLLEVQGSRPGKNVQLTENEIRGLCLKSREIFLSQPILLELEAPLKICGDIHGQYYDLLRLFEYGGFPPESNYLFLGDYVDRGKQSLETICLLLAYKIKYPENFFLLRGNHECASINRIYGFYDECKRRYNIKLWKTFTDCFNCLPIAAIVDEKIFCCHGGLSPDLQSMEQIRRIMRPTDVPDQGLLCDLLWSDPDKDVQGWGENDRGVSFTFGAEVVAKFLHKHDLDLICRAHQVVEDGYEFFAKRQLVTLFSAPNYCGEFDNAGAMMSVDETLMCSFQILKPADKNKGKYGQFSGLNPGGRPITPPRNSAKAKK
Each line names hits and unclear results; the compound was inactive in the other large screens.

O=C(c1cc2c(s1)CCCCC2)N1CCN(c2ncccn2)CC1	Calb FLC 76.1
O=C(NC(=S)Nc1cccnc1)c1ccccc1	none
C/C(CCN1CCc2nc(-c3ccccc3)c(-c3ccccc3)cc2C1)=N\O[C@@H](C)c1cc(-c2c(C)cc(C)cc2C)no1	CSC inhib 78.3
O=C(NC1CCCc2c1cnn2-c1ccccc1F)c1ccccc1N1CCOCC1 (centres undefined)	none
Cc1ccccc1N/C(SCc1ccc(Cl)cc1)=C(/C#N)C(=O)NCc1ccco1	Calb FLC inconclusive
Cc1c(CCC(=O)O)c(=O)oc2cc3occ(-c4ccc(Cl)cc4)c3cc12	none
O=C1NC(=S)S/C1=C\c1ccc(SCc2ccco2)o1	ALR inh 99.0 (no result: Calb FLC)
CC(C)n1cnc2cc(NCc3ccccn3)ccc21	none
Cc1cccc(C(=O)NCC(=O)OCC(=O)c2ccc(Br)s2)c1	none (no result: PP5 primary, Calb FLC, PP1 counter)
OC1=C(O)c2nc3ccccc3nc21	none
COc1ccc(NCc2nnc(SCC(=O)Nc3ccc(OC)cc3)n2C)cc1	Calb FLC inconclusive
CCOC(=O)C1=C(C)NC2=C(C(=O)c3ccccc32)C1c1cccnc1 (centres undefined)	none
CCOc1ccccc1CNS(=O)(=O)c1csc(C(N)=O)c1	none
Cn1c(SCC(=O)NCC2CCCO2)ncc(C(=O)Nc2ccc(Cl)cc2)c1=O (centres undefined)	none
CCC(C)Nc1nc2c(c(=O)n(C)c(=O)n2C)n1Cc1ccc(Cl)cc1 (centres undefined)	none
C[C@]12CCC(=O)CC1CCC1C2CC[C@@]2(C)C1CC[C@@]21CCO1 (some centres undefined)	none
O=C(Cn1cnc2ccccc21)N/N=C/c1ccccc1	none
Clc1ccc2c(c1)C(c1cccs1)=NNC(c1cccnc1)=N2	Calb FLC 90
COc1ccc(NC2CCCN(C(=O)c3ccc(C)nc3)C2)cc1 (centres undefined)	ALR inh 98.6
Nc1ccc(-c2nc3c(Cl)cc(N)cc3[nH]2)cc1	ALR inh 99
COC(=O)c1cc(NC(=O)CSC2=NCCS2)cc(C(=O)OC)c1	ALR inh 98
COC(=O)COc1cccc(NC(=O)c2ccc(C)cc2)c1	none
C#CCOc1ccc(/C=C2/C(=O)N(c3cccc(C(=O)O)c3)N=C2C)cc1OC	none
S=c1[nH]nc(-c2ccccn2)n1/N=C/c1ccc(Br)s1	Calb FLC inconclusive, ALR inh 96, PP1 counter 17
CCOC(=O)N1CCc2c(sc(NC(=O)CN(CC)CC)c2C#N)C1	none
COc1ccc2c(c1)c(CC(=O)Nc1ccc(C(C)=O)cc1)c(C)n2C(=O)c1ccc(Cl)cc1	none (no result: ALR inh)
O=C(COc1nc2ccccc2nc1N1CCOCC1)NC1CCCCC1	none
CCN(CC)c1ccc(NC(=O)c2ccc(NC(=O)C3CCCO3)cc2)c(C)c1 (centres undefined)	ALR inh 99 (no result: Calb FLC)
COc1cc(Cl)c(S(=O)(=O)NCCCn2ccnc2)cc1Cl	none
O=C(O)/C=C/C(=O)c1ccc2c(c1)CCc1ccccc1-2	none
CNc1ccccc1C(C)(C)c1cc(-c2cccc(OC)c2)no1	none (no result: CSC inhib)
Cc1ccccc1C(=O)Nc1ccc(S(=O)(=O)Nc2onc(C)c2C)cc1	none
COc1cc(CNC(C)c2ccccc2)cc(Br)c1OCc1ccccc1 (centres undefined)	CSC inhib 112
CN(C)/C=C/C(=O)c1ccc(Br)s1	ALR inh 92
COc1cc(/C=C2/C(=O)N(c3ccc(C(=O)O)cc3)N=C2C)cc(OC)c1O	ALR inh 93 (no result: PP5 primary, PP1 counter)
N#CCSc1nc2cc(C(=O)N3CCC(C(N)=O)CC3)ccc2c2nc3ccccc3n12	ALR inh 98
CCC1Nc2ncnc(N3CCc4ccccc4C3)c2N(Cc2ccc(Cl)cc2)C1=O (centres undefined)	none (no result: CSC inhib, PP5 primary, Calb FLC, PP1 counter)
COc1ccc(CNC(=O)c2c(-c3cc(Cl)c(OC)c(Cl)c3)noc2C)cc1	none
COc1ccc(/C=N/NC(=O)c2nn(-c3ccc(Cl)cc3)c(=O)c3c(N)scc23)cc1	PP1 counter 17.1
Cc1cccc(C(=O)O/N=C(\N)c2ccc(Br)cc2)c1	none
COC(=O)c1ccc(C2Nc3ccccc3NC3=C2C(=O)CC(C)(C)C3)cc1 (centres undefined)	ALR inh 97.0
c1ccc(-c2cn3c(n2)-c2ccccc2C3)cc1	ALR inh 95
Cc1cccc2sc(NNC(=O)c3cc(=O)c4ccccc4o3)nc12	none (no result: ALR inh)
C/C(=N\Nc1cccc(Cl)c1)C1(C)N(O)C(C)(C)C(c2ccco2)=[N+]1[O-] (centres undefined)	CSC inhib 84
CN1/C(=C/C=N/n2cnnc2)C(C)(C)c2ccccc21	ALR inh 94
O=C(Cc1ccccc1)NNc1c2ccccc2nc2ccccc12	ALR inh 98.5
O=C(Nc1ccccc1Oc1cccnc1)C1CCCN(Cc2ccccc2O)C1 (centres undefined)	none
CCCc1cc(=O)n(-c2nc3ccccc3s2)[nH]1	CSC inhib 140.1
CCOC(=O)CSc1nc2sc3c(c2c(=O)n1-c1ccccc1)CCN(C)C3	ALR inh 100
COc1ccc(-c2nc(CS(=O)CC(=O)NC3CCCCCC3)c(C)o2)cc1 (centres undefined)	ALR inh 98
CC(C)(C)c1ccc(C(=O)NC(=S)NNC(=O)COc2ccccc2)cc1	Calb FLC 100.5, ALR inh 98.8
CC(C)C(=O)Nc1ccc2c(c1)nc1n2CCSC1	ALR inh 98.6
N#C/C(=C\c1ccc(O)c(O)c1)C(=O)N1CCc2ccccc21	ALR inh 99 (no result: Calb FLC)
COc1ccc(Cl)cc1S(=O)(=O)n1c([N+](=O)[O-])cnc1C	none
COc1ccc(NC2CCCN(C(=O)c3oc(C)cc3C)C2)cc1OC (centres undefined)	ALR inh 100
Nc1ccc(C(=O)c2cccs2)cc1	none (no result: ALR inh)
O=C(CSc1nccn1Cc1ccco1)Nc1ccc(F)cc1	ALR inh 99
O=S(=O)(Nc1nc(-c2ccccc2)cs1)c1cc(Cl)ccc1Cl	Calb FLC 96.0, ALR inh 90.4
Cc1ccc(S(=O)(=O)N2CCCN(C)c3nc4ccccc4nc32)cc1	none (no result: CSC inhib, Calb FLC, ALR inh)
COc1ccc(NC(=O)CSc2nnc(C3CC3)n2C)cc1	none
S=c1[nH]nc(-c2ccco2)n1C1CCCCC1	ALR inh 95
COc1cc(OC)c(C2Nc3ccccc3NC3=C2C(=O)CC(C)(C)C3)cc1OC (centres undefined)	ALR inh 87.3
Cc1cc(C)c(S(=O)(=O)N2CCN(C(=O)c3ccc4c(c3)OCO4)CC2)c(C)c1	none
Clc1cccc(N/N=C/c2ccncc2)c1	Calb FLC 92.7, ALR inh 94.8
Cc1ccc(-n2c(N)cc(=O)nc2SCC(=O)N2CCN(c3ccccc3)CC2)cc1	ALR inh 97
O=C(CN1CCCCC1)Nc1ccc(S(=O)(=O)N2CCCCCC2)cc1	none
CCOC(=O)c1[nH]c(C)c(C(=O)Nc2ccc(C)c(C)c2)c1C	none
CCCCOc1ccc(C(=O)CCN2CCOCC2)cc1	ALR inh 97.6
CC(Cl)C(=O)NNc1cccc(Cl)n1 (centres undefined)	ALR inh 97
